# CF NFkB block – inhibitors of PAF-induced NF-kB signaling, primary screen, cell-based, GFP fluorescence, uHTS. KKLEB NF-kB-GFP reporter, GFP fluorescence overnight. actives 0.86% (n = 360,000). inhibition, % at 5 µM. AID 588850, 2011;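 active = at least 50% inhibition at 5 µM, scaled per plate between neutral and stimulator controls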;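 also: PAF is a Pseudomonas aeruginosa culture filtrate used as stimulus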
# Mdm2 MdmX PPI – inhibitors of human Mdm2-MdmX association, primary screen, cell-based, luminescence, split luciferase, SaOS-2, uHTS; inhibition, % at 8 µM; actives 3% (n = 330,000); Protein Mdm4 (Homo sapiens) + E3 ubiquitin-protein ligase Mdm2 (Homo sapiens), …; SaOS-2 split-luciferase Mdm2/MdmX complementation;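 active = inhibition of at least 50% at 8 µM in the primary screen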
# Peg3 promoter – Peg3 promoter-driven luciferase inhibitors, primary screen, cell-based, HeLa, luciferase luminescence; inhibition, % at 20 µM; actives 1.7% (n = 360,000); HeLa PEG-Prom luciferase reporter, overnight; AID 588405, 2011;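 active = inhibition of at least 50% at 20 µM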
# HIF-2a inh – HIF-2a reporter inhibitors, primary screen, luminescence, 786-0 RCC cells; 786-0 RCC cells HIF-2a reporter, luciferase luminescence, overnight; inhibition, % at 18.8 µM; actives 0.72% (n = 360,000); AID 624352, 2012;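 active = inhibition of the luminescence signal of 40% or more relative to plate controls, in a single-dose primary screen at 18.75 µM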
# KKLEB cytotox – cytotoxicity in KKLEB CF airway cells, primary screen, cytotoxicity control for CF NF-kB inhibitor project, cell-based, uHTS, fluorescence assay plates | KKLEB CF airway cells viability, ATPlite luminescence, overnight; active compounds read low; cells stimulated with P. aeruginosa culture filtrate | activity change (cytotoxicity), % at 5 µM | actives 0.36% (n = 360,000) | AID 602141, 2011;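 active = corrected activity change at or below -50% at 5 µM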
# ABHD5-PLIN5 inh – ABHD5-PLIN5 interaction inhibitors, primary screen, cell lysate, split luciferase complementation, luminescence. Perilipin-5 (Homo sapiens) + 1-acylglycerol-3-phosphate O-acyltransferase ABHD5 (Homo …. Split G. princeps luciferase complementation, 4 h. inhibition, % at 4 µM. actives 0.78% (n = 360,000). AID 602281, 2012;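 active = inhibition above the mean inhibition across every tested compound plus 3 SD, cut at about 22% in these data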
# Target sequence (Q00G26 whole entry, looked up): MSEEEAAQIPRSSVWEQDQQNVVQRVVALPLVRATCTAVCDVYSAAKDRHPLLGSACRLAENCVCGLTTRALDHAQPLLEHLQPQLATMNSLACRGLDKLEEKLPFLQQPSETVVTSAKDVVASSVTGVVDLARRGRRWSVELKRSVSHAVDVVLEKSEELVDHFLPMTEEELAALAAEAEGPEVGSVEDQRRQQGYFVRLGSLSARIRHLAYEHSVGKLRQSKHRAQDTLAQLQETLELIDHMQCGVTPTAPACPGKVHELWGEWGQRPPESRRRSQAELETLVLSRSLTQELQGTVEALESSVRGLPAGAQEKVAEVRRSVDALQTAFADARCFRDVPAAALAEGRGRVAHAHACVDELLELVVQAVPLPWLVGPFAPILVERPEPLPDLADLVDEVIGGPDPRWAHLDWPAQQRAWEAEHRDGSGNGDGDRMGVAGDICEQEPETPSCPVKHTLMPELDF
# Target sequence (Q8WTS1 whole entry, looked up): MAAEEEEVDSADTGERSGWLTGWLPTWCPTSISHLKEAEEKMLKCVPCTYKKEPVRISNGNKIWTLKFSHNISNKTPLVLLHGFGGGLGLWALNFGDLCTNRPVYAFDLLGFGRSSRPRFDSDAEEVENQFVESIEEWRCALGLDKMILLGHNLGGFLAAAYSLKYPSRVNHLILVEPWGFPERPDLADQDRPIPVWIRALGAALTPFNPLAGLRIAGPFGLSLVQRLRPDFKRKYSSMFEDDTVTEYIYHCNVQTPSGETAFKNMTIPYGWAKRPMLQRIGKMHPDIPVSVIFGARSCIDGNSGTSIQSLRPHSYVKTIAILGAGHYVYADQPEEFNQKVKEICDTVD
# Mdm2 MdmX conf – Mdm2-MdmX complex disruptors, retested hits, confirmation, luminescence, single concentration | shares compounds with Mdm2 MdmX PPI | Mdm2-MdmX binding, luminescent assay | inhibition, % at 8 µM | actives 55% (n = 10,000) | AID 489028, 2010; in the data active = inhibition above about 40%
# FLuc counter – full-length luciferase signal inhibition, confirmation, counter-screen for Mdm2/MdmX interaction inhibitor project, cell-based, single concentration, SaOS-2 | shares compounds with Mdm2 MdmX PPI | SaOS-2 full-length luciferase counterscreen, luminescence | inhibition, % at 8 µM | actives 77% (n = 6,200) | AID 504607, 2011;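 active = mean inhibition at 8 µM reaching about 37%, which flags the compound as non-specific, limit read from the data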;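 also: p53-null SaOS-2 cells with luciferase driven by a doxycycline-inducible promoter; compound on cells about two nights before reading with doxycycline added after day one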
# A number is an active result; 0 = inactive; - = no result shown. Only some compounds are listed: those with a hit (about 4.6% of all), similar ones and a draw of the others.
SMILES,CF NFkB block,Mdm2 MdmX PPI,Peg3 promoter,HIF-2a inh,KKLEB cytotox,ABHD5-PLIN5 inh,Mdm2 MdmX conf,FLuc counter
O=C(Nc1cccc2ccccc12)c1ccc(F)cc1,0,0,0,0,0,0,-,-
COc1cccc2sc(Nc3nnc(-c4ccc(F)cc4)o3)nc12,0,64,0,0,0,0,41,67
Cc1cccc(CN2C(=O)c3ccccc3Sc3ccc(C(=O)NCCCN4CCOCC4)cc32)c1,0,0,0,0,0,0,-,-
CC(C)n1nnnc1SCC(=O)N1N=C(c2cccs2)CC1c1cccs1 (configuration not stated),0,0,0,0,0,0,-,-
COCCCNc1nc(N)c([N+](=O)[O-])c(Nc2cc(OC)ccc2OC)n1,0,70,0,0,0,0,0,-
CC(C)[C@]1(c2ccc(Cl)cc2)ON(c2ccccc2C(F)(F)F)C1=O,-,68,-,-,-,-,0,56
Nc1ncnc2c1ncn2C1O[C@H](CO)[C@@H](O)[C@@H]1O (some centres not stated),0,0,0,0,0,0,-,-
O=C(N/N=C/c1cccc(Cl)c1)C1CCCC1,0,0,0,0,0,0,-,-
CC(C)Cc1nc2oc3c(NCc4cccnc4)ncnc3c2c2c1CCC2,0,0,0,0,0,0,-,-
O=C(CSc1nc2c(cnn2-c2cccc(Cl)c2)c(=O)[nH]1)NCCC1=CCCCC1,0,0,0,0,0,0,-,-
NC(=O)C1CCN(C(=O)c2ccc(Cl)c(S(=O)(=O)N3CCc4ccccc43)c2)CC1,0,-,0,0,0,0,-,-
COC(=O)c1ccc(OC)c(CN2CCCN(Cc3cc(C)ccc3C)S2(=O)=O)c1,0,0,0,0,0,0,-,-
CC(C)=CCC/C(C)=C/CNC(=O)C[C@H]1C[C@H](C(=O)N2CCOCC2)[C@@]2(C)c3[nH]c4ccc(Cl)cc4c3CCN2C1=O,0,88.3,55.6,0,0,0,0,-
O=C(CN1C(=O)C2CC=CCC2C1=O)Nc1ccc(OC(F)(F)F)cc1 (configuration not stated),0,0,0,0,0,0,-,-
COC(=O)C1=C(C)N(Cc2ccccc2)C(=NCc2ccco2)N[C@H]1c1cccc(F)c1,0,0,0,0,0,0,-,-
CC(C)C[C@H]1C(=O)N2CCC[C@H]2[C@]2(O)O[C@](NC(=O)C3C=C4c5cccc6[nH]c(Br)c(c56)C[C@H]4N(C)C3)(C(C)C)C(=O)N12 (some centres not stated),0,61.2,0,0,0,0,0,-
COC(=O)c1c(-c2ccc(OC)cc2)sc2ccc(N3CCOCC3)cc12,0,57,0,0,0,0,0,-
S=C(NCc1ccc2[nH]c3c(c2c1)CCCC3)Nc1ccccc1Cl,0,64,0,0,0,0,0,-
COc1ccc2c(c1)c(C(C)=O)c(C)n2-c1ccccc1,0,0,0,0,0,0,-,-
COc1cc(C(=O)Nc2nnc(C3=COCCO3)o2)cc(OC)c1OC,0,0,0,0,0,0,-,-
CC1CCCN(C(=O)c2ccc(NC(=O)CC3SC(N4CCCC4)=NC3=O)cc2)C1 (configuration not stated),0,0,0,0,0,0,-,-
C=CC[n+]1c(/C=C2\C=Cc3cc(C)ccc3N2CC)ccc2ccccc21,0,84.8,0,0,0,0,70.0,0
COc1ccc(C(CNC(=O)c2oc3cc(C)c(Cl)cc3c2C)N2CCCCC2)cc1 (configuration not stated),0,82,0,0,0,0,0,-
CCOc1cc(S(=O)(=O)n2ccc(C)n2)ccc1Br,0,80.9,0,0,0,0,0,-
O=C(Cc1csc(Nc2nc(=S)[nH]c3ccccc23)n1)NCc1cccc(Cl)c1,0,85,0,0,0,0,0,-
SMILES,CF NFkB block,Mdm2 MdmX PPI,Peg3 promoter,HIF-2a inh,KKLEB cytotox,ABHD5-PLIN5 inh,Mdm2 MdmX conf,FLuc counter
COc1ccc(S(=O)(=O)N(C)C[C@H]2Oc3c(NC(=O)Nc4ccc(C(F)(F)F)cc4)cccc3C(=O)N([C@H](C)CO)C[C@@H]2C)cc1,0,51.7,0,0,0,0,0,-
CCNC(=O)c1c(O)c2ccccc2[nH]c1=O,0,76,0,0,0,0,53,76
CCC(CC)NCc1ccc2c(c1)c1ccccc1n2CC,0,57,0,0,0,0,43,65
CCOc1ccccc1Nc1nnc(SC(C)C(=O)Nc2nc(-c3ccccc3)cs2)s1 (configuration not stated),0,86.0,0,0,0,0,78.7,0
CC(C=CC(O)=C1C(=O)CNC1=O)=C[C@@H](C)C1OC2(C)OC(C(=O)C3O[C@@]32C)C1C (some centres not stated),-,-,-,0,-,0,-,-
O=C(Nc1ccccc1Oc1ccccc1)c1cc([N+](=O)[O-])ccc1Cl,0,79,0,0,0,0,48,68
COc1cccc(OCc2cc(C(=O)NC(C)c3cnn(C)c3C)no2)c1 (configuration not stated),0,0,0,0,0,0,-,-
Cc1cccc(N(C)S(=O)(=O)c2ccc(-c3cnc(C4CC4)o3)cc2)c1,0,74,0,0,0,0,59,103
Cc1ccc(CNC(=O)Cn2cnc(S(=O)(=O)N3CCC(C)CC3)c2)o1,0,0,0,0,0,22.1,-,-
N#CCC(=O)Nc1ccc(C(=O)OC(C(=O)Nc2cc(C(F)(F)F)ccc2Cl)c2ccccc2)cc1 (configuration not stated),0,52,0,0,0,0,0,71
O=C(CNc1cc(S(=O)(=O)N2CCOCC2)ccc1N1CCCC1)Nc1ccc(Cl)cc1F,0,-,0,0,0,0,-,-
C=CCNc1ncnc2c1ncn2C1OC(CO)C(O)C1O (configuration not stated),0,56,0,0,0,0,0,-
CN(N=Cc1ccc([N+](=O)[O-])cc1)c1ccccn1,0,-,0,0,0,0,-,-
COc1ccc(/C=C/C(=O)OCC(=O)Nc2cccc(S(=O)(=O)NC3=NCCCCC3)c2)cc1,0,0,0,0,0,0,-,-
C[C@H]1CN([C@@H](C)CO)C(=O)c2cccc(NC(=O)Nc3ccc(C(F)(F)F)cc3)c2O[C@@H]1CN(C)S(=O)(=O)c1ccccc1,0,0,0,0,0,0,-,-
CCOc1nc(N=C(N)N)nc2c(C)cccc12,0,56,0,0,0,0,0,-
Cc1ccc(-n2[nH]c(C)c(/C=N/NC(=O)c3ccc([N+](=O)[O-])cc3)c2=O)c(C)c1,0,53.1,0,0,0,0,0,-

# Screening data deposited in PubChem BioAssay by several laboratories.
